# Screening data deposited in PubChem by Paczesny and Yang Labs, IUPUI and University of Michigan.
# ST2 inh: inhibitors of human ST2 (IL1RL1) binding to IL-33, primary screen, biochemical, AlphaLISA; Interleukin-1 receptor-like 1 (Homo sapiens), Q01638; AlphaLISA ST2-Fc/biotin-IL-33 interaction, 1 h; inhibition, % for hits at 17 µM; 78,000 tested, 2.3% active; AID 1259354, 2018; in the data active = inhibition above about 30%
# Target sequence (Q01638 whole entry, looked up): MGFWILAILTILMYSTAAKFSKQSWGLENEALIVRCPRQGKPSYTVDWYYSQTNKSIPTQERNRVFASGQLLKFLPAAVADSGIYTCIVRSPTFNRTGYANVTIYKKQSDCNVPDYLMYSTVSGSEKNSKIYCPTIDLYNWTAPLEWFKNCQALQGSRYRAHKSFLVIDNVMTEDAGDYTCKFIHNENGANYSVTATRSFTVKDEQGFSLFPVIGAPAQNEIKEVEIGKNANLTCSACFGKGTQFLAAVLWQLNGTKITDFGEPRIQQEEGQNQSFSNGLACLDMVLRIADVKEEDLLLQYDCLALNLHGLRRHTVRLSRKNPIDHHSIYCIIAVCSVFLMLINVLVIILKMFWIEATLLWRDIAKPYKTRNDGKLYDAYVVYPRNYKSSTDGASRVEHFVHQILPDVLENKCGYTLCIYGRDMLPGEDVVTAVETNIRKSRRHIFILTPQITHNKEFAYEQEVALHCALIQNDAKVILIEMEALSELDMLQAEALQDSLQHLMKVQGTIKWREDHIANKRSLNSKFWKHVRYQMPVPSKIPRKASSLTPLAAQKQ
# A number is an active result; – = inactive. This excerpt belongs to a sample that is enriched for hits.
SMILES,ST2 inh
COCc1nc(NCc2nnc3n2CCCCC3)c2cnn(C)c2n1,–
Cc1cc(OCC(O)CN2CCN(c3ccccc3)CC2)ccc1Cl (stereo unspecified),–
COc1ccc(C2=C/C(=C/c3ccc4c(c3)OCO4)C(=O)O2)c(OC)c1,–
CC(=O)Nc1ccc(C(=O)Nc2ccc(S(=O)(=O)NC(C)=O)cc2)cc1,–
Cc1c(C(=O)O)sc2ncnc(N3CCN(c4ccccc4F)CC3)c12,–
O=C(O)CCCCCn1c(=S)[nH]c2ccc(F)cc2c1=O,–
CN(Cc1cccc2ncccc12)C(=O)CC1C(=O)NCCN1Cc1cccc(F)c1 (stereo unspecified),–
CC(C)c1ccc(/C=C2/SC(=Nc3ccccc3)NC2=O)cc1,37.0%
CCOc1ccc(C=C2C(=O)OC3(CCCCC3)OC2=O)cc1OC,–
O=C1NC(=O)c2cc(N=Cc3ccc(Cl)cc3Cl)ccc21,70%
O=C(c1ccco1)N1CCN(Cc2cn[nH]c2-c2cc3ccccc3o2)CC1,–
CCOc1ccccc1N1CCN(Cc2ccc([N+](=O)[O-])cc2)CC1,–
O=C(c1cc([N+](=O)[O-])ccc1Cl)n1nnc2ccccc21,–
Oc1cccc(C2N(Cc3ccccc3)CCN2Cc2ccccc2)c1,–
CCN1C(=O)/C(=C2/Sc3ccc(OC)cc3N2C)SC1=Nc1ccc(C(C)=O)cc1,–
Cc1cc(C)c2ccc(NN)nc2c1O,34%
COCCCNC(=O)C1CCN(S(=O)(=O)c2ccc(F)cc2)CC1,–
Cc1[nH]n(-c2ccccc2)c(=O)c1C=NC1CCCCC1,–
O=C(O)CCC(=O)N[C@H]1CCN2C(=O)c3cc(-c4ccccc4F)ccc3NC(=O)[C@H]12,–
COCC(=O)NCC1Cc2cc(C)cc(-c3cc(C(C)=O)ccc3F)c2O1 (stereo unspecified),–
CN(CC1COCCO1)c1nc(-c2cccnc2)nc2c1cnn2C (stereo unspecified),34%
COc1ccc(CSc2nnc(NC(=O)c3ccc(Cl)cc3Cl)s2)cc1[N+](=O)[O-],–
CCOc1ccccc1C(=O)Nc1cc2c(cc1C(C)=O)OCO2,–
Cc1cc(NC(=O)CS(=O)(=O)c2cn(Cc3ccccc3Cl)c3ccccc23)no1,–
Cn1c(=O)c2nc(-c3ccccc3)oc2c2ccccc21,–
SMILES,ST2 inh
O=C1CCC(C(=O)N2CCC(Cn3ccnc3)CC2)CN1CCCN1CCOCC1 (stereo unspecified),–
COc1ccccc1-n1cc(C(=O)N2CCC3(CCCN(C)C3=O)C2)cn1 (stereo unspecified),–
Cc1cccc(OCCCN2CCCC2)c1,–
CCc1ccc(-c2nc(CN3CCC(C(=O)NC(C)C)CC3)c(C)o2)cc1,–
CCCc1cc(-c2cc(NC3CCNCC3)nc3[nH]ccc23)nc(C)n1,38.0%
Cc1cccc(NS(=O)(=O)c2c(C)n[nH]c2C)c1,–
Cc1ccc(-n2c(SCC(=O)N3CCOCC3)nc3c(c2=O)SCC3)cc1,–
CN(C)c1ncccc1CNS(=O)(=O)c1cccc(F)c1,–
O=C(c1ccsc1)N1CCOC(CC2CCCCC2)C1 (stereo unspecified),–
COc1ccc(CN2CCCCCC2)cc1,–
O=[N+]([O-])c1ccccc1S(=O)(=O)NCc1cccnc1,–
O=C(O)c1ccccc1N1C(=O)C2C3CC(C(Br)C3Br)C2C1=O (stereo unspecified),–
NS(=O)(=O)CCCC(=O)N1CCOC(c2ccc(F)cc2)C1 (stereo unspecified),–
COc1cccc(CC(=O)NCc2cnn3ccccc23)c1,33%
C[C@H]1[C@@H]2[C@@H](O)C([C@H](C)C(=O)NCCN3CCOCC3)CC[C@@]2(C)CC[C@@H]1NC(=O)C1CCCCC1 (stereo partly specified),32.0%
COc1ccccc1N=c1oc2ccc(Br)cc2cc1C(=O)NC(C)=O,–
CCOCCCNC(=O)Cc1cn(C)c2ccccc12,–
O=[N+]([O-])c1ccc(S(=O)(=O)n2nnc3ccccc32)cc1,–
Cn1c(=O)cc(SCC(=O)Nc2ccc3c(c2)OCO3)c2ccccc21,–
Cc1ccc(S(=O)(=O)c2ccc(C)c(S(N)(=O)=O)c2)cc1S(N)(=O)=O,–
CC(=O)N1c2ccc(N=Cc3cc(Br)ccc3O)cc2CC1C (stereo unspecified),–
CN1CCN(c2nc3c(c(=O)n(C)c(=O)n3C)n2CCSc2nc3ccccc3o2)CC1,–
CCN1CCN(C(=O)c2cn(C)c(=O)c3cc(OC)c(OC)cc23)CC1,–
c1ccc(CCn2c3ccccc3c3nnc(SCCN4CCOCC4)nc32)cc1,–
CN(C)c1ccc(/C=C/c2ccnc3ccccc23)cc1,43%
SMILES,ST2 inh
COC(=O)[C@H]1[C@H]2C[C@H]3c4[nH]c5ccccc5c4CCN3C[C@H]2CC[C@@H]1O,–
CCCCOc1ccc(C2=N/C(=C\c3ccc(N(C)C)cc3)C(=O)O2)cc1,37%
COc1cc(OC)nc(N2C[C@H]3OC(=O)N(Cc4ccccc4OC)[C@H]3C2)n1,–
COc1ccc(NC(=O)c2ccccc2Sc2ccc([N+](=O)[O-])cc2)cc1,–
CN(Cc1ccccc1)C(=O)C[C@@H]1O[C@H](CNS(C)(=O)=O)[C@@H](O)[C@H]1O,–
Cc1cc(C)n(C(=O)c2ccc(S(=O)(=O)N3CCOCC3)cc2)n1,–
Nc1c(Cl)cc(Cl)cc1[N+](=O)[O-],37%
O=[N+]([O-])c1cc(C=Nc2ccc(Br)cc2)ccc1Br,–
COc1ccc(C(=O)Nc2cccc(-c3nc4cc(C)ccc4o3)c2)cc1[N+](=O)[O-],–
COc1cccc(/C=C2\C(=O)Nc3ccc(Br)cc32)c1OC,–
CCN1CCCC1CNS(=O)(=O)c1cccc2cccnc12 (stereo unspecified),–
O=S(=O)(c1ccccc1)c1nc(-c2ccc(F)cc2)oc1NCc1ccccc1,–
O=[N+]([O-])c1ccc(S(=O)(=O)c2nc3ccccc3s2)c(Cl)c1,54%
Cc1ccc(/C=C(/C#N)c2nc(-c3ccc(Br)cc3)cs2)o1,52%
COCCCNC(=O)c1cc2c(=O)n3cccc(C)c3nc2n1C,–
Cc1ccccc1C1=N/C(=C\c2cccc(F)c2)C(=O)O1,–
Cc1ccc(-c2nnc3s/c(=C\c4ccc([N+](=O)[O-])cc4)c(=O)n23)cc1,–
Cn1ncc2c(NCc3n[nH]c4c3CCCCC4)nc(-c3cccnc3)nc21,–
O=C(Nc1c[nH]c(=O)[nH]c1=O)c1ccc(N2C(=O)C3C4C=CC(C4)C3C2=O)cc1 (stereo unspecified),–
Cc1ccc([C@]2(O)NC([S-])=C(C#N)[C@H](c3ccc(F)cc3)[C@H]2[n+]2ccccc2)cc1,–
Cc1ccc(-c2nc3ccccc3c(=O)n2N)cc1,–
CCOc1ccc(C(=O)c2cccc([N+](=O)[O-])c2)cc1,31%
Cc1ccc2nc(-c3ccc(N=Cc4ccc5c(c4)OCO5)cc3O)oc2c1,32%
O=C(Nc1ccc(OCc2ccccc2)cc1)c1ccc(Br)o1,–
Cc1ccc(S(=O)(=O)N2CCN(c3ccccc3)CC2)cc1,–
SMILES,ST2 inh
Cc1ccc(C2=NN(C(=O)CCC(=O)O)C(c3cc4cc5c(cc4nc3Cl)OCO5)C2)cc1 (stereo unspecified),–
O=C(CCCn1c(=O)[nH]c2ccsc2c1=O)NC1CCN(Cc2ccccc2)CC1,–
COc1ccc(Cl)cc1NC(=O)c1cc2c(=O)n3ccccc3nc2s1,37%
CCC(C)NC(=O)N1CCC(Oc2ccc3ncccc3c2)(C(=O)O)CC1 (stereo unspecified),–
O=C(CCS(=O)(=O)c1cccs1)Nc1ccc(C(=O)Nc2ccc(F)cc2)cc1,–
COc1ccccc1-c1nnc(NC(=O)c2ccc(S(=O)(=O)N3CCCCC3)cc2)o1,–
